The record followed here is PubChem BioAssay (Tox21).

Inconclusive results are not listed. The source holds several records for some structures; these can differ, active in one and inactive in another. The source made the active and inactive calls. Unless noted, the call rests on the fitted dose curve; in most records, active means well fitted curve in the direction sought with a large enough effect in the repeat runs; inconclusive means weak or mixed curves; inactive means no such curve, though single readings can be large; an effect the other way counts as inactive or inconclusive.

Assay [1] is described as follows: qHTS assay for small molecule agonists of the p53 signaling pathway (AID 651631; calls by dose curve; further: nearly all actives have a fitted effect of over 15% in size). The method, boiled down:
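Fluorescence intensity from cleaved LiveBLAzer B/G substrate (2 h, room temperature) served as the signal. Beforehand, HCT-116 reporter cells bearing p53 response elements were treated 16 h at 37 °C with DMSO-dissolved compounds.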
(In general: Quantitative high-throughput screening tests each substance at several concentrations.)

Assay [2] is described as follows: qHTS assay for small molecules that induce genotoxicity in human embryonic kidney cells expressing luciferase-tagged ATAD5 (AID 651632). Further: nearly all actives have a fitted effect of over 15% in size. The method, boiled down: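 DMSO vehicle served as the control. HEK293T reporter cells, 16 hr at 37C, then 30 min Amplite at room temperature; ATAD5 induction is measured as luciferase activity.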
Assay [3] in a line: qHTS assay for small molecule agonists of the p53 signaling pathway - cell viability (AID 651633; calls by dose curve;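 further: p53RE-bla HCT reporter cells with a stable beta-lactamase p53 reporter; series mostly up to about 83 µM; nearly all actives have a fitted effect of over 30% in size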). The method in brief:
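Viability counter-read: CellTiter-Glo luminescence (30 min, room temperature) in the same p53RE-bla plates. These plates had been exposed to compounds for 16 h at 37 C.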

Assay [4] in a line: qHTS assay for small molecules that induce genotoxicity in human embryonic kidney cells expressing luciferase-tagged ATAD5 - cell viability (AID 651634; calls by dose curve; further: nearly all actives have a fitted effect of over 25% in size). The method, boiled down:
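Here HEK293T cells with the ATAD5 luciferase reporter are incubated with test compounds for 15.5 hr, and cytotoxicity is then gauged by measuring protease activity in live cells using fluorescence.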

Assay [5] is described as follows: qHTS assay for small molecule disruptors of the mitochondrial membrane potential - cell viability (AID 720634; calls by dose curve;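 further: human HepG2 liver cancer cells; series mostly up to about 83 µM; nearly all actives have a fitted effect of over 20% in size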). The method in brief:
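Viability of HepG2 cells is scored from ATP content by luminescence; cells are exposed to compound for 1 hr at 37 C and 5% CO2, then dosed with m-MPI dye before the CellTiter-Glo reagent.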

The nature of assay [6]: qHTS assay for small molecule disruptors of the mitochondrial membrane potential (AID 720635). Further: potency means the concentration at half of the fitted maximal effect. The method, boiled down: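 Mitochondrial membrane potential tracked with Mito-MPS dye, red aggregates (ex 540/em 590 nm) against green monomers (ex 490/em 535 nm). Compound treatment 1 hr at 37C, dye 30 min in HepG2.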
Assay [7] is described as follows: qHTS assay to test for compound auto fluorescence at 590 nm (red) in HepG2 cells (AID 720674). The method in brief:
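We screened compounds on adherent HepG2 cells, incubating them for an hour at 37 C in 5% CO2 before reading emission at 590 nm under 540 nm excitation; values reflect equivalence to Rose Bengal sodium fluorescence.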

Assay [8] can be described thus: qHTS assay to test for compound auto fluorescence at 535 nm (green) in HepG2 cells (AID 720675).
Assay [9] in a line: qHTS assay to test for compound auto fluorescence at 460 nm (blue) in HEK293 cells (AID 720678). The method in brief: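 HEK293 cells (2,000/well, medium with 10% dialyzed FBS) attached 4-5 hr, then exposed to compound overnight at 37C, 5% CO2. Blue fluorescence read at 405/460 nm, with triamterene as reference fluorophore.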
A short description of assay [10]: qHTS assay to test for compound auto fluorescence at 590 nm (red) in HEK293 cells (AID 720679). The method in brief: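 HEK293 cells (2,000/well, 10% dialyzed FBS) attached 4-5 hr, then dosed with compound or DMSO and incubated overnight at 37C, 5% CO2. Red fluorescence read at 540/590 nm, Rose Bengal sodium as reference fluorophore.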
A short description of assay [11]: qHTS assay to test for compound auto fluorescence at 535 nm (green) in HEK293 cells (AID 720680).
Assay [12] is described as follows: qHTS assay to test for compound auto fluorescence at 460 nm (blue) in HEK293 cell free culture (AID 720681). The method in brief: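 Blue fluorescence (Ex 405/Em 460 nm, triamterene-equivalent) was read immediately after pin transfer of compound or DMSO into medium (DMEM, 10% FBS) without cells.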
Assay [13] is described as follows: qHTS assay to test for compound auto fluorescence at 535 nm (green) in HEK293 cell free culture (AID 720682). The method in brief:
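Intrinsic compound fluorescence is measured in culture medium containing 10% FBS, with excitation at 485 nm and detection at 535 nm, referenced to fluorescein.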

A short description of assay [14]: qHTS assay to test for compound auto fluorescence at 590 nm (red) in HepG2 cell free culture (AID 720684). The method in brief: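 No cells present: MEM + 10% FBS only. Compound pinned in, red label read (540/590 nm). Activity = fluorescence equivalent to Rose Bengal sodium.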
Assay [15] in a line: qHTS assay to test for compound auto fluorescence at 460 nm (blue) in HepG2 cell free culture (AID 720685). The method in brief: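 Cell-free plates of MEM plus 10% FBS received 23 nL compound or DMSO vehicle; blue-channel (405/460 nm) intensity scored against triamterene as reference fluorophore.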
The nature of assay [16]: qHTS assay to test for compound auto fluorescence at 535 nm (green) in HepG2 cell free culture (AID 720686).
Assay [17] in a line: qHTS assay to test for compound auto fluorescence at 460 nm (blue) in HepG2 cells (AID 720687). The method in brief:
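Blue-channel autofluorescence (Ex/Em 405/460 nm, triamterene-equivalent) was measured after 1 hr compound exposure at 37 C, 5% CO2. Cells were HepG2, plated overnight at 37 C in MEM plus 10% FBS.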

Assay [18] addresses Glucocorticoid receptor (Homo sapiens) (UniProt P04150). The experiment in a line: qHTS assay to identify small molecule agonists of the glucocorticoid receptor (GR) signaling pathway (AID 720691; active means well fitted activation curve with a large enough effect in the signal ratio in the repeat runs, not every such curve was filed as active; the % refers to the signal ratio). The method in brief: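 Compounds in DMSO, alongside positive controls, were added to GR-bla HeLa reporter cells and incubated 18 h at 37 C; GRE-driven beta-lactamase was detected by fluorescence after 2 h with FRET substrate at room temperature.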

For assay [19] the target is unchanged. The experiment in a line: qHTS assay to identify small molecule antagonists of the glucocorticoid receptor (GR) signaling pathway (AID 720692; active means well fitted inhibition curve with a large enough effect in the signal ratio in the repeat runs, not every such curve was filed as active; the % refers to the signal ratio). The method, boiled down:
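In a 1536-well cell format, compounds were added 4 h after seeding GR-bla HeLa cells, together with dexamethasone at 5 nM final; reporter activity was measured by FRET-substrate fluorescence following 18 h at 37 C.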

Assay [20] in a line: qHTS assay to test for compound auto fluorescence at 590 nm (red) in HEK293 cell free culture (AID 720683). The method, boiled down:
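Red-channel autofluorescence of compounds in culture medium (DMEM, 10% FBS), no cells, measured at 540/590 nm. Rose Bengal sodium is the reference fluorophore for equivalence.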

Chain of Glucocorticoid receptor (Homo sapiens) (P04150 whole entry, looked up): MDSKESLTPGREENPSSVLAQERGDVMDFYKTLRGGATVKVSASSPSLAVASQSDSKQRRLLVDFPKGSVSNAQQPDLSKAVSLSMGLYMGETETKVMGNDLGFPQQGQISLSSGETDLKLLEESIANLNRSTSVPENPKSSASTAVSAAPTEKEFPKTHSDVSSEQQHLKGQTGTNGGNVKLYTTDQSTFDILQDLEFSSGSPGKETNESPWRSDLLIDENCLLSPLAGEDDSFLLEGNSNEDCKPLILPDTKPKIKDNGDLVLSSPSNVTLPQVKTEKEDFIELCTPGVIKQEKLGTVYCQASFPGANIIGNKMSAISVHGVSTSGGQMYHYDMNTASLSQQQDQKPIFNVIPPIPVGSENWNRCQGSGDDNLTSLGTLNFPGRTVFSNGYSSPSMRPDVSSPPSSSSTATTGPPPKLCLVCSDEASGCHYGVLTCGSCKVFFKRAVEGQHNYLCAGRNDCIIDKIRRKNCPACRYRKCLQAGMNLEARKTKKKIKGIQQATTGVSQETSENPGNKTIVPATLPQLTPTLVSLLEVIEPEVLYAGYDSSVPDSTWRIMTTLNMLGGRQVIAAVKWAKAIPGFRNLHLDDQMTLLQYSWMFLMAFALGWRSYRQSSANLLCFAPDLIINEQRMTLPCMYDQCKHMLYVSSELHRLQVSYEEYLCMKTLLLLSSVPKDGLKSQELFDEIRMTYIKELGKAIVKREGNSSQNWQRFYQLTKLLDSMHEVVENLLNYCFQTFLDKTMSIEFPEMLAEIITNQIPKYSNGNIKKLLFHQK

With `O=C(O)COc1ccccc1`, the Potency result in assay [1], in assay [2], in assay [3], in [4], in assay [5] and in assay [6] was “inactive” in each case. Further, in assay [19], the Potency entry was “inactive”. Further, the compound was called inactive in assay [7], in assay [8], in [9], in [10], in assay [11] and in assay [12]. Also, the compound was classed as inactive in [13], in [14], in [15], in [16], in assay [17] and in assay [18].

In the case of `OCc1ccco1`, the Potency entry in [1], in assay [2], in assay [3], in assay [4], in [5] and in assay [6] was “inactive” in each case. Further, the call in [7], in assay [8], in assay [9], in assay [10], in assay [11] and in assay [12] was inactive. Moreover, the compound was classed as inactive in assay [13], in [14], in assay [15], in [16] and in assay [17].

As for `CN(C)CCC#N`, the Potency entry in assay [1], in assay [2], in assay [3], in [4], in assay [5] and in [6] was “inactive” in each case. Further, the Potency result in assay [19] was “inactive”. Also, the compound was called inactive in [7], in assay [8], in assay [9], in assay [10], in assay [11] and in [12]. The call in assay [13], in assay [14], in assay [15], in assay [16], in assay [17] and in assay [18] was inactive.

`CC(C)(C)C(=O)CCl`: the Potency entry in assay [1], in assay [2], in assay [3], in assay [4], in assay [5] and in assay [6] was “inactive” each time. Besides, the Potency result in assay [19] was “inactive”. In addition, the outcome in assay [7], in [8], in assay [9], in assay [10], in assay [11] and in [12] was inactive. The compound was called inactive in assay [13], in assay [20], in assay [14], in [15], in assay [16] and in [17]. The outcome in [18] was inactive.

On to `CN(C)C(=O)Nc1cccc(C(F)(F)F)c1`, for which the Potency result in assay [1], in assay [2], in assay [3], in [4], in assay [5] and in assay [6] was “inactive” in each case. For the same compound, the outcome in [7], in assay [8], in assay [9], in assay [10], in assay [11] and in [12] was inactive. The outcome in [13], in [14], in [15], in [16] and in assay [17] was inactive.

Take `CC[N+](=O)[O-]`: the Potency result in assay [1], in assay [2], in [3], in [4], in assay [5] and in assay [19] was “inactive” each time. In addition, the outcome in assay [7], in [8], in assay [9], in assay [10], in assay [11] and in assay [12] was inactive. Also, the outcome in assay [13], in assay [20], in assay [14], in [15], in assay [16] and in [17] was inactive. Also, the compound was classed as inactive in assay [18].

`CCOP(=S)(OCC)Oc1ccc([N+](=O)[O-])cc1`: the Potency result in assay [1], in assay [2], in assay [3], in assay [4], in [5] and in assay [19] was “inactive” each time. Also, the Potency in assay [6] is 55.1 µM (active) and inactive. The call in [7], in assay [8], in assay [9], in assay [10], in assay [11] and in assay [12] was inactive. For the same compound, the compound was called inactive in assay [13], in assay [20], in assay [14], in [15], in [16] and in [17]. In addition, the compound was classed as inactive in [18].
